According to PubChem BioAssay (NCATS):
Records with an inconclusive call do not appear. Calls come from the whole dose curve; as a rule, active = well fitted curve in either direction with a large enough effect (not every such curve was filed as active); inconclusive = small, poorly fitted or top-dose-only effect, or another doubt; inactive = flat fitted curve, though single readings scatter.

test: Stat Signaling Pathway (AID 446); settings: ME-180 SIE beta-lactamase reporter, IL-6 stimulated, 5 h; at 7.69 µM (top of the series) unless noted;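 note: ME-180 cervical cancer cells given 40 pM IL-6 alongside compound; SIE-controlled beta-lactamase reporter measured as 460/530 nm FRET emission ratio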
Procedure, shortened: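 ME-180 cells carrying a SIE-driven beta-lactamase reporter are stimulated with 40 pM IL-6 for 5 h at 37C in the presence of compound. The 460/530 nm FRET substrate ratio is read after 2.5 h at RT. Data are normalised to 300 pM IL-6 and to 125 nM JAK inhibitor controls.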
% is set by controls: 0 for no effect and ±100 for the full control effect.

activity, negative = inhibition, inactive:
COCCn1c(=O)cnc2cnc(OCc3ccccc3)nc21 3.06%, COc1ccc(NC(=O)N2CC3(CCN(C(=O)c4cccc(F)c4)CC3)C2)cc1 0.388%, COc1ccc(C(=O)N2CCC[C@@]3(CCN(Cc4ccccc4OC)C3)C2)cc1 5.47%, Cc1nc2cnc(OCc3ccccc3)nc2n(CCC#N)c1=O -1.87%, Cc1cnc(CNc2ncnc3ccc(-c4ccccc4C#N)cc23)cn1 -10.7%, COC(=O)N1CCC2(CCN(C(=O)Nc3ccc(OC)cc3)CC2)CC1 3.42%, O=c1c(-c2cccc(F)c2)nc2cncnc2n1Cc1ccccc1 -8.08%, COc1ccc(C(=O)N2CCC3(CC2)CCN(c2cccc(-c4ccccc4)c2)CC3)cc1 -19%, COc1ccc(Oc2ncc3ncc(=O)n(Cc4cccc(OC)c4)c3n2)cc1 -3%, COCC(=O)N1CCC2(CCN(Cc3cc(C(F)(F)F)cc(C(F)(F)F)c3)CC2)CC1 8.32%, O=C(c1csnn1)N1CCC2(CCCN(c3ncccn3)C2)CC1 1.38%, O=C(Nc1ccccc1)N1CCC2(CCNCC2)CC1 10.8%, COc1ccccc1CCn1c(=O)c(C)nc2cncnc21 -13.1%, N#Cc1ccc(CN2CC3(CCN(C(=O)c4csnn4)CC3)C2)cc1 5.17%, COc1ccc(Oc2ncc3nc(C)c(=O)n(C4CC4)c3n2)cc1 -4.78%, COCCn1c(=O)c(-c2ccc(OC)cc2)nc2cnc(Oc3ccc(OC)cc3)nc21 -7.21%
